Experimental data from ChEMBL document CHEMBL1961873, “Compounds: GSK PKIS; Assays: Nanosyn kinase panel” (2012).

What was measured:
[1] = molecular target: T1, Serine/threonine-protein kinase D2 (Homo sapiens) (UniProt Q9BZL6); conditions: at 1 µM;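 further: mean value of PRKD2 inhibition, from the GSK PKIS screening panel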
T1 sequence (whole entry): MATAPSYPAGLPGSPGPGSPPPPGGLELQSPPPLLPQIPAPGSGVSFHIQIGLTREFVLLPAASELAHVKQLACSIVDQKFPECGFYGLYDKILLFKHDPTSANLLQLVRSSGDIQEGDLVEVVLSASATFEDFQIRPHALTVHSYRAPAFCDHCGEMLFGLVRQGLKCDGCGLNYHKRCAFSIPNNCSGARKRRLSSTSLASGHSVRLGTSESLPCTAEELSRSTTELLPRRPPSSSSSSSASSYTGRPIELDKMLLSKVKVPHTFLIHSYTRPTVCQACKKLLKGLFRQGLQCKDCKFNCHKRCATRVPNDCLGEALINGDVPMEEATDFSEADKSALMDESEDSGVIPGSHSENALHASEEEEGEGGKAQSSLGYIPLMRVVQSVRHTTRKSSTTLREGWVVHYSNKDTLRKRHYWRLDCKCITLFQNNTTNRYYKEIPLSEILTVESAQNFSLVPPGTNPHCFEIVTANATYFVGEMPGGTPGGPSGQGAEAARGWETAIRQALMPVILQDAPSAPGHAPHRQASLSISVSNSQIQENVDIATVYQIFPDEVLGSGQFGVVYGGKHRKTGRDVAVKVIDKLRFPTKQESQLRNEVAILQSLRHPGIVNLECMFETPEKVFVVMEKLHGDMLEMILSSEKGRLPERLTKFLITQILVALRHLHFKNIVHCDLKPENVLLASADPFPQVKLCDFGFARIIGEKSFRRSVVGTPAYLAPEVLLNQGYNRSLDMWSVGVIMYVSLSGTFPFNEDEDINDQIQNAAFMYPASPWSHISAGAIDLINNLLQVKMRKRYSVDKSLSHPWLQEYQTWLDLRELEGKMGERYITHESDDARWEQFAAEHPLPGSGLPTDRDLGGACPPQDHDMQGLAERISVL

[2] = molecular target: T2, Serine/threonine-protein kinase D3 (Homo sapiens) (UniProt O94806); conditions: at 0.1 µM
T2 sequence (whole entry): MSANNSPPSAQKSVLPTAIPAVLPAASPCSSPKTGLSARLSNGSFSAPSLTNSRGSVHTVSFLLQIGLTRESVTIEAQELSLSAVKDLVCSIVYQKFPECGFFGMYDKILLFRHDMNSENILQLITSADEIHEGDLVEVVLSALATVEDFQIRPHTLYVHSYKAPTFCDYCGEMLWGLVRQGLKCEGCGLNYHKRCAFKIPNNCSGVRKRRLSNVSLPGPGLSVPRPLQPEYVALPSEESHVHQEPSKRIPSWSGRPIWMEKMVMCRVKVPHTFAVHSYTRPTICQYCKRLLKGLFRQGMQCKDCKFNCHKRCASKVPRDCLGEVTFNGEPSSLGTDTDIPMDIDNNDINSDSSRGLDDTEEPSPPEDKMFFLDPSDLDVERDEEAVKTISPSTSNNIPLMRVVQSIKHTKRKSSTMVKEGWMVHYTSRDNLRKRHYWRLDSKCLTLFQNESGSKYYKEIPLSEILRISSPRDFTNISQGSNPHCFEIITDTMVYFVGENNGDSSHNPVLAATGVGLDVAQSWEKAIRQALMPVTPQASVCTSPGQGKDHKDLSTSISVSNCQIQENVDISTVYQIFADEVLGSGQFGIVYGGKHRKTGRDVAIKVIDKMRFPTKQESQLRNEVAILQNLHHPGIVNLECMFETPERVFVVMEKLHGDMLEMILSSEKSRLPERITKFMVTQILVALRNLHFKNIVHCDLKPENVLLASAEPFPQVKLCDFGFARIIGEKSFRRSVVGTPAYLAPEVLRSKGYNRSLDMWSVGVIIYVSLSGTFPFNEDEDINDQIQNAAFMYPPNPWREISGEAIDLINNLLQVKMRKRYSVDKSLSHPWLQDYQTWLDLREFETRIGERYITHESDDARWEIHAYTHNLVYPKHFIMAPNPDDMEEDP

[3] = molecular target: T2, Serine/threonine-protein kinase D3 (Homo sapiens); conditions: at 1 µM
[4] = molecular target: T3, cGMP-dependent protein kinase 1 (Homo sapiens) (UniProt Q13976); conditions: at 0.1 µM
T3 sequence (whole entry): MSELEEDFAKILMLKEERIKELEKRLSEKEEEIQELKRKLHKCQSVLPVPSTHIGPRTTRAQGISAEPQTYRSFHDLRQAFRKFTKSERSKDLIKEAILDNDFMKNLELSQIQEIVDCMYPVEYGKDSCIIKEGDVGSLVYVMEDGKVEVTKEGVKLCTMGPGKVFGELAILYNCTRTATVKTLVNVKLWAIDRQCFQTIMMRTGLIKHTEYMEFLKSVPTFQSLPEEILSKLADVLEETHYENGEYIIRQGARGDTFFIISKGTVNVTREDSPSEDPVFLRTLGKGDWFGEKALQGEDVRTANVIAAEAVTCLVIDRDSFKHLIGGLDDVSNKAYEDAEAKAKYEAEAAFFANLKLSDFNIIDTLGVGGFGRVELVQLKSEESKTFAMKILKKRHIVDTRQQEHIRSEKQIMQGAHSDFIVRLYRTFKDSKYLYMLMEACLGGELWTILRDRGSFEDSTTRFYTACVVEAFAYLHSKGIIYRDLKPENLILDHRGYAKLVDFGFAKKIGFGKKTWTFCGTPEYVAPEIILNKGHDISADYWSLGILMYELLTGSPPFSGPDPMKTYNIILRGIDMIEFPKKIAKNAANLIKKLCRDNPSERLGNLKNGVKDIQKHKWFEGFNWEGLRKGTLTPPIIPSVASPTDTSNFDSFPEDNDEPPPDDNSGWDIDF

[5] = molecular target: T3, cGMP-dependent protein kinase 1 (Homo sapiens); conditions: at 1 µM
[6] = molecular target: T4, cGMP-dependent protein kinase 2 (Homo sapiens) (UniProt Q13237); conditions: at 0.1 µM
T4 sequence (whole entry): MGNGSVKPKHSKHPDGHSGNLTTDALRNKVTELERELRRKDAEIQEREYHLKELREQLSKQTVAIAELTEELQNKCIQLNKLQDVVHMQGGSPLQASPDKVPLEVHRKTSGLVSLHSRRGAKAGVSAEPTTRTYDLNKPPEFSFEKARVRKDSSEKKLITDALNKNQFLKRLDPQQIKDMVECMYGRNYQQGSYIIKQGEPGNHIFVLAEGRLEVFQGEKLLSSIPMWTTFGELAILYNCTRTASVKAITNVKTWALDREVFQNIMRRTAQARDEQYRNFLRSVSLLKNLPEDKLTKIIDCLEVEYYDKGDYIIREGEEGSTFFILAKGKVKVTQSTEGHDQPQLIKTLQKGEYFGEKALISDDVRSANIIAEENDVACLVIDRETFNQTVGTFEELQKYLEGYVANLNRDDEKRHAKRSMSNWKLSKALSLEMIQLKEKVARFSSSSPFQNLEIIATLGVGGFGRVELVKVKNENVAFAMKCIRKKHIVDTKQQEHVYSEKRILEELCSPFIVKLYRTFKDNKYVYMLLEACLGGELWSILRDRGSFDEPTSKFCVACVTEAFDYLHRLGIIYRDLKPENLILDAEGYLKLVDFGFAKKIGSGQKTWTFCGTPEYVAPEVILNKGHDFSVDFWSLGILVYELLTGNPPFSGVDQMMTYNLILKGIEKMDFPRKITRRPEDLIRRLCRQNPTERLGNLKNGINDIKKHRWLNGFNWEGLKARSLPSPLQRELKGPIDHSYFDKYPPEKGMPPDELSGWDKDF

[7] = molecular target: T4, cGMP-dependent protein kinase 2 (Homo sapiens); conditions: at 1 µM
[8] = molecular target: T5, cAMP-dependent protein kinase catalytic subunit PRKX (Homo sapiens) (UniProt P51817); conditions: at 0.1 µM
T5 sequence (whole entry): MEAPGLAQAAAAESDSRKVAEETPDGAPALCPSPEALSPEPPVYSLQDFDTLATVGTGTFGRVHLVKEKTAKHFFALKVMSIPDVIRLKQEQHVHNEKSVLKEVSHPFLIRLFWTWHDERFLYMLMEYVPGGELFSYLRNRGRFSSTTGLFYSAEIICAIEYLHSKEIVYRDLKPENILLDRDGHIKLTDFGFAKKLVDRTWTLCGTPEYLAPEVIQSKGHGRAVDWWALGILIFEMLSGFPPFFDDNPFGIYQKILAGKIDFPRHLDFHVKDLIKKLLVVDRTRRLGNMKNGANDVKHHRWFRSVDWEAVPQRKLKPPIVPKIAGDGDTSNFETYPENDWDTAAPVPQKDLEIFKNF

[9] = molecular target: T5, cAMP-dependent protein kinase catalytic subunit PRKX (Homo sapiens); conditions: at 1 µM
[10] = molecular target: Rho-associated protein kinase 1 (Homo sapiens) (UniProt Q13464); conditions: at 0.1 µM;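 further: values are mean percent inhibition of ROCK1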
Rho-associated protein kinase 1 (Homo sapiens), sequence (Q13464 2-1354 limits assumed): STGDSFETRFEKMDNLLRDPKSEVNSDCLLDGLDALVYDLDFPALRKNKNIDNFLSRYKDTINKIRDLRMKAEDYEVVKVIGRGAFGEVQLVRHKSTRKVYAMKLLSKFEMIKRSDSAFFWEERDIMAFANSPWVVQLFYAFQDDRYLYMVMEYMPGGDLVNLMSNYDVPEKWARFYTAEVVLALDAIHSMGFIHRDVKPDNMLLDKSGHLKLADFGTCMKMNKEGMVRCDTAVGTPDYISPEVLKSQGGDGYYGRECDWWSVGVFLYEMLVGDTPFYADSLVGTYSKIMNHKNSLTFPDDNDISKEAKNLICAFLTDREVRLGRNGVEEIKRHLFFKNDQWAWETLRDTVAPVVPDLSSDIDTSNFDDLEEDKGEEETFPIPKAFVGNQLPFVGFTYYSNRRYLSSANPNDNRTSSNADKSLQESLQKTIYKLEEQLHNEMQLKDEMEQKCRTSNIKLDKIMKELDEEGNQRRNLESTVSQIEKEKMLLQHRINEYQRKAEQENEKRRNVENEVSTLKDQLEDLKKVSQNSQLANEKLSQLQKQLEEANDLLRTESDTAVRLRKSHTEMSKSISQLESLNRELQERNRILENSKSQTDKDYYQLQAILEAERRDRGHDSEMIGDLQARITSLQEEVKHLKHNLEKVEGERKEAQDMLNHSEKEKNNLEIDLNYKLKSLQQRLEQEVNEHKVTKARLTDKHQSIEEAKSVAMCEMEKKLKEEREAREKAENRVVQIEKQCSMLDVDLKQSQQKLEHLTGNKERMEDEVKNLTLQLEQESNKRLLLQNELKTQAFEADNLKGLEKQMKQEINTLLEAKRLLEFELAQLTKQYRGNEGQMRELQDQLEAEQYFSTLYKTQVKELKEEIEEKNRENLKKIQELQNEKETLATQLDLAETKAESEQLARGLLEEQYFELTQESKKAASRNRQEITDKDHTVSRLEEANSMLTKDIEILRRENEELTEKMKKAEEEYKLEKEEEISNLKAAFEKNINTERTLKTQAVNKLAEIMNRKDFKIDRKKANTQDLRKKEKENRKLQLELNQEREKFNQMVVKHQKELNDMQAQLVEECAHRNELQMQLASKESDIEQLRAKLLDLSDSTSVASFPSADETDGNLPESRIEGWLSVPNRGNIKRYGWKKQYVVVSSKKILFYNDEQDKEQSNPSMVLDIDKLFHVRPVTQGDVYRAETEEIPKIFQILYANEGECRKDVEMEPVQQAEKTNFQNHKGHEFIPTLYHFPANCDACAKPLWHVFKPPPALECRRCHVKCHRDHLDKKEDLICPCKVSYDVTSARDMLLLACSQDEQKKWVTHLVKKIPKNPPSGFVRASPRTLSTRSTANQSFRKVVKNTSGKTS

Compound: CCn1c(-c2nonc2N)nc2c(C#CC(C)(C)O)ncc(OC[C@@H]3CCCN3)c21
- inhibition [1]: 12.6%
- inhibition [2]: 2.38%
- inhibition [3]: 15.9%
- inhibition [4]: 49.9%
- inhibition [5]: 76.4%
- inhibition [6]: 65.7%
- inhibition [7]: 76.5%
- inhibition [8]: 77%
- inhibition [9]: 85.4%
- inhibition [10]: 1.1%

Compound: Cc1cc(-c2ccco2)cc(C)c1/C=C/c1cncc(-c2nn[nH]n2)c1
- inhibition [1]: 2.37%
- inhibition [2]: 2.09%
- inhibition [3]: 1.22%
- inhibition [4]: -0.2%
- inhibition [5]: -0.46%
- inhibition [6]: 0.23%
- inhibition [7]: -1.21%
- inhibition [8]: 0.69%
- inhibition [9]: -0.08%
- inhibition [10]: 0.84%

Compound: Fc1ccc(-c2ncn(C3CCNCC3)c2-c2ccnc(Oc3ccccc3)n2)cc1
- inhibition [1]: 4.29%
- inhibition [2]: -1.84%
- inhibition [3]: 2.37%
- inhibition [4]: 0.84%
- inhibition [5]: 0.86%
- inhibition [6]: 0.69%
- inhibition [7]: 0.2%
- inhibition [8]: 1.64%
- inhibition [9]: 1.63%
- inhibition [10]: 0.65%

Compound: COc1cccc(-n2ncc3c(N/N=C/c4ccncc4)ncnc32)c1
- inhibition [1]: 9.06%
- inhibition [2]: 5.79%
- inhibition [3]: 9.03%
- inhibition [4]: 3.25%
- inhibition [6]: 1.96%
- inhibition [7]: 6.05%
- inhibition [8]: 1.85%
- inhibition [9]: 2.86%
- inhibition [10]: 2.51%

Compound: CCn1c(-c2nonc2N)nc2c(C#CCN)ncc(OCCCN)c21
- inhibition [1]: 0.48%
- inhibition [2]: -2.29%
- inhibition [3]: -1.06%
- inhibition [4]: 8.62%
- inhibition [5]: 38%
- inhibition [6]: 37.1%
- inhibition [7]: 74.6%
- inhibition [8]: 4.23%
- inhibition [9]: 18.9%
- inhibition [10]: 7.73%

Compound: COc1cccc(COc2cc(-n3cnc4ccccc43)sc2C(N)=O)c1
- inhibition [1]: 0.96%
- inhibition [2]: 0.24%
- inhibition [3]: 0.32%
- inhibition [4]: 0.58%
- inhibition [5]: -0.92%
- inhibition [6]: 1.93%
- inhibition [7]: -0.04%
- inhibition [8]: 1.72%
- inhibition [9]: 1.42%
- inhibition [10]: -0.06%

Compound: COc1cc(C=NNc2ncnc3c2cnn3Cc2ccccc2)ccc1O
- inhibition [1]: 1%
- inhibition [2]: -4.03%
- inhibition [3]: -1.04%
- inhibition [4]: 0.15%
- inhibition [5]: 3.36%
- inhibition [6]: 0.26%
- inhibition [7]: 4.01%
- inhibition [8]: 0.31%
- inhibition [9]: 5.24%
- inhibition [10]: 1.47%

Compound: Nc1nonc1-c1nc2cnccc2n1C1CCCCC1
- inhibition [1]: 4.59%
- inhibition [2]: -1.73%
- inhibition [3]: 2.27%
- inhibition [4]: 14.4%
- inhibition [5]: 61.2%
- inhibition [6]: 41.1%
- inhibition [7]: 80.9%
- inhibition [8]: 3.71%
- inhibition [9]: 21.7%
- inhibition [10]: 31%

Compound: CCn1c(-c2nonc2N)nc2c(C#CC(C)(C)O)ncc(OCC3CCNCC3)c21
- inhibition [1]: 3.59%
- inhibition [2]: 0.21%
- inhibition [3]: 4.23%
- inhibition [4]: 9.8%
- inhibition [5]: 48.9%
- inhibition [6]: 35.4%
- inhibition [7]: 70.1%
- inhibition [8]: 45.6%
- inhibition [9]: 75.7%
- inhibition [10]: 1.94%

Compound: CCn1c(-c2nonc2N)nc2c(C#CC(C)(C)O)nc(O[C@@H](CN)c3ccccc3)cc21
- inhibition [1]: 66.3%
- inhibition [2]: 10.9%
- inhibition [3]: 64.3%
- inhibition [4]: 68.7%
- inhibition [5]: 81.1%
- inhibition [6]: 67.9%
- inhibition [7]: 84.4%
- inhibition [8]: 82.3%
- inhibition [9]: 88.2%
- inhibition [10]: 9.16%

Compound: NS(=O)(=O)c1ccc(-c2ccc3c(NC(=O)C4CC4)n[nH]c3c2)cc1
- inhibition [1]: 0.5%
- inhibition [2]: 1.37%
- inhibition [3]: 0.5%
- inhibition [4]: 0.62%
- inhibition [5]: 1.57%
- inhibition [6]: 1.04%
- inhibition [7]: 3.29%
- inhibition [8]: 1.26%
- inhibition [9]: -1.16%
- inhibition [10]: 1.11%

Compound: NS(=O)(=O)c1ccc(N/C=C2\C(=O)Nc3ccc4ncsc4c32)cc1
- inhibition [1]: 58.2%
- inhibition [2]: 13.7%
- inhibition [3]: 54.2%
- inhibition [4]: 4.89%
- inhibition [5]: 16.7%
- inhibition [6]: 9.85%
- inhibition [7]: 47.9%
- inhibition [8]: 2.57%
- inhibition [9]: 6.55%
- inhibition [10]: 6.26%

Compound: NC(=O)c1sc(-n2cnc3cc(C(F)(F)F)ccc32)cc1OCc1ccccc1Br
- inhibition [1]: 2.17%
- inhibition [2]: 1.16%
- inhibition [3]: 1.32%
- inhibition [4]: 0.44%
- inhibition [5]: -0.88%
- inhibition [6]: 0.81%
- inhibition [7]: 1.01%
- inhibition [8]: 0.67%
- inhibition [9]: 1.17%
- inhibition [10]: 0.41%

Compound: COc1cc2c(cc1Nc1nc(Nc3ccsc3C(N)=O)c3cc[nH]c3n1)N(C(=O)CN(C)C)CCC2
- inhibition [1]: 39.7%
- inhibition [2]: 9.23%
- inhibition [3]: 51.1%
- inhibition [4]: -0.55%
- inhibition [5]: -0.01%
- inhibition [6]: 0.12%
- inhibition [7]: 1.58%
- inhibition [8]: 2.02%
- inhibition [9]: 1.29%
- inhibition [10]: 5.03%
